HT1080NT lethal: kills 2HG-producing HT-1080-NT fibrosarcoma cells | HT-1080-NT fibrosarcoma viability, CellTiter-Glo ATP luminescence, 48 h | Potency, µM (highest dose often 46.1 µM), for inactives: at the top dose activity, negative = less viability, usual class: cytotoxic | 1.6% of 360,000 active | AID 686970;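 note: NT is the 2HG producing partner of a matched IDH1 knockdown line; potency is the fitted concentration of half-maximal effect; 0% = DMSO-treated cells and -100% = media-only wells without cells; nearly all actives have a fitted effect of over 55% in size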
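Viability of the 2HG-overproducing fibrosarcoma line after 48 hours of compound exposure at 37 degrees C was determined by luminescence with CellTiter-Glo, and concentration-effect curves were then fitted and categorized.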
HT1080 IDH1KD tx: HT-1080 IDH1 knockdown cell toxicity (counter line). Potency, µM (doses to about 46.1 µM), without a hit: at the top dose activity, negative = toxicity, hits mostly cytotoxic. 2% of 360,000 active. HT-1080 IDH1 knockdown viability, ATP luminescence, 48 h;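 note: potency is the fitted concentration of half-maximal effect; 0% = DMSO wells and -100% = cell-free medium wells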
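Using the IDH1-knockdown HT-1080 line run in the same batch and compound series as the NT line, viability after 48 h at 37 °C was determined by CellTiter-Glo luminescence and expressed as % activity.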
KB-V1 cytotox: kills drug-selected multidrug resistant KB-V1 cells; KB-V1 MDR cells viability, CellTiter-Glo, 72 h; Potency, µM (highest dose often 46.1 µM), hits mostly cytotoxic; 3.4% of 400,000 active; AID 1347076; note: potency is the fitted concentration of half-maximal effect; nearly all actives have a fitted effect of over 60% in size
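Compound-treated KB-V1 multidrug-resistant cells, 72 h, 37 degrees C; viability by CellTiter-Glo. Fitted qHTS curves give the values.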
IL1B secr inh: inhibitors of inflammasome signaling (IL-1 beta secretion); AID 743279; activity change, % at 57.5 µM; THP-1 LPS/ATP IL-1B secretion, AlphaLISA, 16 h; active compounds read low; 4.7% of 360,000 active; in the data active = activity change below about -50%; inconclusive = mostly about -30% to -49%
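THP-1 cells pretreated 1 hr with compounds (up to 57.5 uM final), then stimulated with LPS (250 ng/mL final) plus ATP (1.25 mM final); secreted IL-1B measured by AlphaLISA after 16 hr, decreased signal indicating inhibition.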
KB-3-1 tox: KB-3-1 parental cell cytotoxicity; Potency, µM (titrated, usually from 46.1 µM), actives largely listed as cytotoxic; 1.4% of 400,000 active; KB-3-1 viability, CellTiter-Glo ATP luminescence, 72 h; note: potency is the fitted concentration of half-maximal effect; nearly all actives have a fitted effect of over 60% in size
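Parental KB-3-1 adenocarcinoma cells in phenol-red-free DMEM with 10% FBS were pin-treated with compounds at several concentrations, incubated 72 h at 37 °C, and viability read by CellTiter-Glo luminescence; concentration-effect curves were fitted after normalization.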
* hit, by the source's call; i = inactive; ? = inconclusive; · = no result given. A selection: hits, their analogues and other compounds. The true share with any hit is near 8.8%. Unless noted, calls come from the whole dose curve; as a rule, active = well fitted curve in the direction sought with a large enough effect; inconclusive = small, poorly fitted or top-dose-only effect, or another doubt; inactive = no such curve, though single readings can be large; an effect the other way counts as inactive or inconclusive. Unless noted, % is set by controls: 0 for no effect and ±100 for the full control effect.

SMILES	HT1080NT lethal	HT1080 IDH1KD tx	KB-V1 cytotox	IL1B secr inh	KB-3-1 tox
Cc1ccc(C)c(OCCn2cc(C(=O)O)c3ccccc32)c1	-24%	-6%	i	44	i
OCCN1CCN(c2nc(NCc3ccco3)c3ccccc3n2)CC1	-8%	-7%	i	-16	i
Cc1[nH]c2ccccc2c1C(=O)C(C)OC(=O)c1ccc([N+](=O)[O-])o1 (stereo unspecified)	?	?	?	-62*	?
O=C(CSc1nnc(CNc2ccc(F)cc2)o1)N1c2ccccc2Sc2ccccc21	-20%	?	3.3µM*	?	?
O=C(c1cn(-c2ccccc2)nc1-c1cccs1)N1CCOCC1	-3%	-8%	?	-5	i
CCOc1ccc(S(=O)(=O)N(C)c2ccc(OCC(=O)NCc3ccc(C(=O)OC)cc3)cc2)cc1	-2%	-17%	i	21	i
C#CCOCCOCCOCCNc1nc(N2CCN(C(=O)CCCCCCCCCCNC(=O)[C@@H]([C@H](C)O)n3cc(C)nn3)CC2)nc(N2CCN(C(=O)CCCCCCCCCCNC(=O)[C@@H]([C@H](C)O)n3cc(C)nn3)CC2)n1	-27%	21µM*	i	-18	?
CCCCCCCCN1C(=O)[C@H](CC(=O)NCC2CCCCC2)C[C@@]2(C(=O)OCC)CCCC=C12	2%	-14%	?	-51*	?
Cc1ccc(CONC(=O)c2ccc(OC(F)F)cc2)cc1	12%	12%	i	-17	i
CC1=C(C(=O)c2ccccc2)C(c2ccc(OC(F)F)cc2)NC(=S)N1 (stereo unspecified)	?	15µM*	?	?	i
O=C(CCCc1nc(-c2ccc(Cl)cc2)no1)NCC1CCCO1 (stereo unspecified)	-13%	-6%	13µM*	26	10µM*
COc1ccc2[nH]c3c(c2c1)CCN1C(=O)C(CC(=O)NCC24CC5CC(CC(C5)C2)C4)C[C@H](C(=O)N2CCCCC2)[C@@]31C (stereo partly specified)	2%	9%	?	-64*	?
CC(=NNC(=S)N1CCN(c2ccccn2)CC1)c1ccccn1	-9%	?	7.3µM*	41	i
CC(=O)Nc1nc(-c2ccccc2)c(-c2ccccc2)o1	-8%	-11%	i	-66*	i
Cc1nc(CN2CCN(C(=O)c3ccc(C(C)(C)C)cc3)CC2)cs1	-5%	-4%	i	?	i
COc1ccc(C(=O)Cn2c(NCCO)nc3ccccc32)cc1	-1%	-8%	i	-22	i
O=C(NC(Nc1nc2ccc([N+](=O)[O-])cc2s1)(C(F)(F)F)C(F)(F)F)c1cccnc1	9.2µM*	13µM*	?	-70*	12µM*
CCOC(=O)C1CCN(C(=O)c2c(C)oc3c2C(=O)c2ccccc2C3=O)CC1	-6%	-15%	18µM*	-76*	?
CCOc1cccc(CNCCO)c1OCc1ccc(Cl)cc1	-23%	-22%	i	-55*	i
C[C@H](CO)N1C[C@H](C)[C@@H](CN(C)Cc2ccc3c(c2)OCO3)Oc2ccc(NC(=O)Cn3cnnn3)cc2C1=O	14%	11%	i	12	i
CCC(C)(C)NC(=O)C(c1ccc(F)cc1)N(Cc1ccco1)C(=O)c1cnccn1 (stereo unspecified)	-9%	2%	i	-83*	i
CCOC(=O)c1c(NC(=O)c2cc(=O)c3cc(Cl)ccc3o2)sc(C)c1C	·	·	i	·	i
Cc1cc(C(=O)CN2C(=O)C(=O)N(CCC3=CCCCC3)C2=O)c(C)n1C	-4%	-2%	23µM*	-8	i
COc1ccccc1N1CCN(CCCNC(=O)c2cnn(-c3cccc(Cl)c3)c2C2CCN(C(=O)OC(C)(C)C)CC2)CC1	·	·	?	·	i
C(=C\c1c[nH]c2ccccc12)/c1ccc2ccccc2n1	·	·	i	·	i
COC(=O)c1cc(NC(=O)Nc2cccc(Cl)c2)ccc1Cl	13µM*	?	23µM*	-97*	i
CCN(CC(=O)Nc1c(F)cccc1F)C(=O)c1ccc(S(=O)(=O)N2CCCC2)cc1	-3%	1%	i	-6	i
O=C(COC(=O)c1ccccc1N1C(=O)C2C3CCC(C3)C2C1=O)c1ccccc1 (stereo unspecified)	18%	8%	i	0	i

From PubChem BioAssay
